# Screening data: PubChem, National Center for Advancing Translational Sciences (NCATS)
# FBPA coupling cs – counter-screen for Giardia aldolase inhibitors: coupling enzyme system; coupling enzyme system counterscreen, AmpLite Red fluorescence; activity change, negative = inhibition, % at 58.2 µM, hits read low; hit rate 0.67% among 290,000; AID 2472; in the data active = activity change below about -30%
#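 First, compound is pin-transferred into glyceraldehyde-3-phosphate coupling-enzyme reagent at 57.5 uM final and held 10 min at RT. Next, substrate, coupling system and AmpLite Red are added. After 20 min RT, fluorescence (525/598 nm) is read.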
# G9a block – G9a (human) methyltransferase inhibition; Q96KQ7; G9a H3K9 monomethylation, AlphaScreen, 2 h; Potency, µM (highest dose often 102 µM), inactives show at the highest dose activity, negative = inhibition, most hits filed as inhibitors; hit rate 8.8% among 350,000; AID 504332; also: potency is read from the fitted curve at half-maximal effect; nearly all actives have a fitted effect of over 75% in size
# Target sequence (Q96KQ7 913-1193 limits assumed): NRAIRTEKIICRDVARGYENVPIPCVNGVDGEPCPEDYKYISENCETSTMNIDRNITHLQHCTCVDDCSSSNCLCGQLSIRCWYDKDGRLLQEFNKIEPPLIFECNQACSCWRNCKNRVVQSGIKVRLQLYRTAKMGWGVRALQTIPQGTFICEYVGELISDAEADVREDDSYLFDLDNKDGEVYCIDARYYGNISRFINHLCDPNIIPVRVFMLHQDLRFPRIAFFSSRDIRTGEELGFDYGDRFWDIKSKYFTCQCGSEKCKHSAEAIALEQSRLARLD
#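 Readings reflect AlphaScreen signal from monomethyl-H3K9 antibody detection. HMT at 20 nM; substrate b-H3K9 500 nM; cofactor SAM 20 uM; 2 h RT reaction; compounds tested as titrations in qHTS with 15 min preincubation.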
# Tau fibril FP – blocks human tau fibril formation measured by polarization; K18 P301L tau heparin fibrillization, Alexa594 FP, 6 h; Potency, µM (series often up to 57.7 µM), for inactives: at the highest dose activity, negative = inhibition, actives largely listed as inhibitors; hit rate 0.39% among 280,000; also: potency is read from the fitted curve at half-maximal effect; nearly all actives have a fitted effect of over 55% in size
# Target sequence (P10636 561-689 P618L limits assumed): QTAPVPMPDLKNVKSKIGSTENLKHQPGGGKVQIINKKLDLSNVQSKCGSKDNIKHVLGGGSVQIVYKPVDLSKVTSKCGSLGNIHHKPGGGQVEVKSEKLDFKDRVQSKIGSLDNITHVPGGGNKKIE
#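 Steps: dispense K18 P301L tau (15 uM plus 0.24 uM Alexa 594 tracer, final) in pH 7 sodium acetate; add compound; add heparin (20 uM final); incubate 6 hr, 37 C; add ThT (30 uM final); after 1 hr ambient, read FP.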
# Sfp inh – Sfp phosphopantetheinyl transferase inhibition; Potency, µM, without a hit: largest response in the series, negative = inhibition, most hits filed as inhibitors; Biochemical Sfp PPTase activity, qHTS; AID 1490; hit rate 3.5% among 310,000;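 also: the enzyme is Sfp with the accession as filed and its product quenches rhodamine fluorescence; potency is read from the fitted curve at half-maximal effect; 0% = enzyme reaction without inhibitor and -100% = no enzyme wells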
#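 After 15 min at room temperature with compound, 15 nM Sfp received 5 uM rhodamine-CoA plus 12.5 uM BHQ-2-ybbR (50 mM Hepes pH 7.6, 10 mM MgCl2). Rate came from the fluorescence difference over 30 min, ex 525/em 598 nm.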
# Tau fibril ThT – tau fibrillization inhibition (ThT binding) | P10636 | recombinant tau K18 P301L, heparin-induced fibrillization, ThT fluorescence | Potency, µM (top dose mostly 57.4 µM), inactives show top-dose activity, negative = inhibition, actives largely listed as inhibitors | hit rate 2.1% among 270,000; also: potency is read from the fitted curve at half-maximal effect; nearly all actives have a fitted effect of over 55% in size
#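 Heparin-induced fibrillization of the P301L-mutant K18 repeat-domain fragment of human tau was followed by ThT binding in quantitative high-throughput format.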
# Tau fluor cs – counter-screen for tau fibril formation inhibitors; tau K18 P301L (four-repeat tau fragment) Alexa594 fluorescence, heparin fibrillization; Potency, µM (doses to about 57.7 µM), without a hit: top-dose activity change, negative = decrease; hit rate 0.93% among 280,000; also: potency is read from the fitted curve at half-maximal effect; nearly all actives have a fitted effect of over 55% in size
#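 Human K18 P301L tau (15 uM unlabeled plus 0.24 uM Alexa 594-labeled, final) in 100 mM sodium acetate pH 7 was mixed with compound and 20 uM heparin and incubated 6 hr at 37 C.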
# * = called active by the depositor; ? = inconclusive; . = not tested or not shown; [ ] = remark or other dose. This is a sample that favours compounds with a hit; in the whole collection about 11% have one here. Unless noted, calls follow the shape of the dose curve; as a rule, active = well fitted curve in the direction sought with a large enough effect; inconclusive = small, poorly fitted or top-dose-only effect, or another doubt; inactive = no such curve, though single readings can be large; an effect the other way counts as inactive or inconclusive. Unless noted, % is scaled to controls: 0 for no effect and ±100 for the full control effect.
SMILES,FBPA coupling cs,G9a block,Tau fibril FP,Sfp inh,Tau fibril ThT,Tau fluor cs
Cc1oc2ccc(O)c(CN3CCOCC3)c2c1C(=O)c1ccc(Cl)cc1,-40*,?,4%,17%,-6%,-3%
Cc1ccc(-c2ccc3nnc(SCC(N)=O)n3n2)cc1,1,45µM*,-7%,-1%,-5%,2%
Clc1ccc(Cl)c(OCCN2CCCC2)c1,-3,50µM*,.,4%,.,.
Cn1c(Cc2csc(N)n2)nnc1SCC(=O)NC1CCCCC1,0,56µM*,-4%,56µM*,-4%,1%
CSc1nnc(SCC(=O)N(C)c2c(N)n(Cc3ccccc3)c(=O)[nH]c2=O)s1,.,20%[2.33 µM],.,.,.,.
O=C1/C(=C/c2ccccn2)SC(=S)N1N1CCOCC1,-17,56µM*,-14%,?,?,-13%
CCc1nn(CC(=O)NC(C)CCc2ccccc2)c(=O)c2cc3c(OC)cccc3n12 (centres undefined),.,26%[59 µM],-4%,.,10%,6%
COc1cccc(CNC(=O)C(=O)NCC(c2cccs2)S(=O)(=O)c2cccs2)c1 (centres undefined),.,5%[59 µM],-11%,.,-10%,-21%
Cc1cc(C)c2nc(N(Cc3cccnc3)C(=O)c3ccc(S(=O)(=O)N(C)C)cc3)sc2c1,.,8%[59 µM],-1%,.,-2%,-6%
CCCCNC(=O)c1cc2c(-c3ccc(Cl)cc3)nn(C)c2s1,1,19%,-5%,15%,-7%,-17%
Nc1ccc2ncccc2c1N,-40*,-9%[59 µM],?,6.3µM*,25µM*,?
CC(C)[C@H](NC(=O)OC(C)(C)C)C(=O)N/N=C/c1ccc2nccnc2c1,1,.,-4%,20%,11%,5%
CCC1(C)NC(=O)N(/N=C/c2cc(OC)c(O)c(OC)c2)C1=O (centres undefined),-1,?,3%,-6%,-6%,-4%
NC(=O)c1c(NC(=O)c2ccccc2Cl)sc2c1CCC2,-1,.,.,-9%,.,.
CC(=O)N1CCN(S(=O)(=O)c2ccc(F)c(Cl)c2)CC1,1,16%,-3%,6%,1%,-4%
CN(C)c1ccc(CNc2ccc3c(c2)ncn3C(C)(C)C)cc1,0,22µM*,.,-29%,.,.
Cc1ccc(-c2nc(S(=O)(=O)c3ccc(C)cc3)c(SCC(=O)NC3CCCCC3)o2)cc1,.,-9%[59 µM],-6%,.,-1%,-8%
CCNS(=O)(=O)c1ccc(NC(=S)NCC2CCCO2)cc1 (centres undefined),0,.,-3%,-21%,11%,6%
CCOC(=O)c1c(-c2ccccc2)csc1NC(=O)CCN1CCOCC1,-17,?,-8%,50µM*,14%,14%
Cn1c(SCC(=O)Nc2ccc3nc(SCC(=O)N4CCCC4)sc3c2)nnc1-c1ccc(N)cc1,0,10µM*,-2%,-28%,?,-17%
Cc1ccccc1NC(=O)CNc1ccccc1C(=O)NCc1ccco1,0,40µM*,0%,-4%,-14%,-9%
CN(CC1COc2ccccc2O1)C(=O)c1cccc(S(=O)(=O)N2CCCC2)c1 (centres undefined),.,1µM*,.,.,.,.
O=c1oc2ccccc2n1CCCOc1ccccc1Cl,.,65%[59 µM],-10%,.,-12%,-17%
CC1=NN(C(N)=S)C(=O)C1N=Nc1ccc([N+](=O)[O-])cc1 (centres undefined),1,79µM*,.,1%,.,.
Cc1ccc(S(=O)(=O)NNC(=S)NCC2CCCO2)cc1 (centres undefined),0,25µM*,.,-15%,.,.
O=C(CCNC(=O)c1ccc(Cl)cc1)NCCCN1CCOCC1,.,0%[12.7 µM],.,.,.,.
Cc1cccc(NC(=O)c2oc3ccccc3c2NC(=O)Cc2coc3c(C)c(C)ccc23)c1,.,-1%[59 µM],?,.,11%,-11%
CCCCCCCCN1C(=O)C(O)=C(C(C)=O)C1c1ccccn1 (centres undefined),-1,?,6%,-1%,0%,7%
